# From PubChem BioAssay
# Hits are enriched below; roughly 4.1% of the tested compounds scored in any of these assays.
# rCAG binder: r(CAG) repeat RNA binding; TO-PRO-1 dye displacement fluorescence; inhibition, % at 3 µM; actives 1.3% (n = 370,000);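 active means inhibition above the plate cutoff, the mean of all test compounds on that plate plus 3 SD, cut at about 35% in these data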;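 further: 0% = DMSO alone and 100% = 100 µM mitoxantrone as full dye displacement; higher means more dye released from RNA so lower well fluorescence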
# PRMT1 FP inh: blocks human protein arginine methyltransferase 1; AID 652257; Q99873; recombinant PRMT1, activity-based probe fluorescence polarization; actives 1.3% (n = 370,000); inhibition, % at 2.79 µM;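 active means inhibition above about 21% made by adding two undisclosed values, limit read from the data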
# Target sequence (Q99873 whole entry, looked up): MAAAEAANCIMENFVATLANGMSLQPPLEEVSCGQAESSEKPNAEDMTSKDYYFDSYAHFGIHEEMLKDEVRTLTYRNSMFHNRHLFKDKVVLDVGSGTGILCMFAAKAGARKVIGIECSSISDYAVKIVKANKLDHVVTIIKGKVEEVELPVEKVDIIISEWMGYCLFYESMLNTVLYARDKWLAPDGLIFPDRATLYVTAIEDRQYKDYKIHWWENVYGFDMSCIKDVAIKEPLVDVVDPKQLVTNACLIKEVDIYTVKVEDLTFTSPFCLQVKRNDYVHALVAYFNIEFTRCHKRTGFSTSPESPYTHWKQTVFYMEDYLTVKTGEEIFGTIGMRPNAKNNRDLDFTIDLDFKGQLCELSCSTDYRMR
# ABHD5 PLIN5 PPI: ABHD5-PLIN5 protein interaction inhibition. Q00G26+Q8WTS1. Split G. princeps luciferase complementation, luminescence, 4 h. inhibition, % at 4 µM. actives 0.78% (n = 360,000);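 active means inhibition above the mean inhibition across every tested compound plus 3 SD, cut at about 22% in these data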;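 further: 0% = DMSO only wells and the 100% control is not disclosed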
# UHRF1 binding: human UHRF1 methylated DNA binding inhibitors. Q96T88. UHRF1 binding to methylated oligo, TR-FRET. inhibition, % at 4.4 µM. AID 687016. actives 0.75% (n = 370,000); in the data active means inhibition above about 21%;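 further: UHRF1 SRA domain binding a hemimethylated CpG hairpin DNA probe; 0% = median of test compound wells and 100% = reference inhibitor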
# MBD2 inh: blocks human MBD2 binding to methylated DNA; Q9UBB5; TR-FRET, MBD2 binding to methylated oligonucleotide; inhibition, % at 4.4 µM; actives 0.31% (n = 370,000); in the data active means inhibition above about 13%
# LEDGF integ inh: blocks HIV-1 LEDGF/p75-dependent DNA integration. TR-FRET IN-LEDGF/p75 DNA integration, Eu/Cy5. inhibition, % at 3.7 µM. actives 0.64% (n = 370,000). AID 743269;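 active means inhibition above the screen-wide mean plus 3 SD, cut at about 13% in these data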;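 further: signal is the Cy5 over europium emission ratio at 671 and 618 nm; 0% = plate median of compound wells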
# PRMT1 confirm: confirmation of human PRMT1 inhibitors; inhibition, % at 2.79 µM; shares compounds with PRMT1 FP inh; actives 42% (n = 3,300); recombinant His-PRMT1, activity-based probe fluorescence polarization;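 active means mean inhibition across replicates above the hit cutoff derived for the earlier primary screen, cut at about 22% in these data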
# UHRF1 DNA bind: inhibits human UHRF1 binding to methylated oligonucleotide, MBD2 counter-screen; inhibition, % at 4.4 µM; actives 25% (n = 1,000); AID 720530; TR-FRET; shares compounds with MBD2 inh; in the data active means inhibition above about 21%;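 further: UHRF1 SRA domain binding a labeled hemimethylated CpG hairpin DNA; 0% = vehicle only and 100% = reference inhibitor with vehicle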
# MBD2 DBD conf: confirmation of human MBD2-DBD methylated oligonucleotide binding inhibitors; shares compounds with MBD2 inh; TR-FRET MBD2-DBD binding to methylated oligonucleotide; inhibition, % at 4.4 µM; actives 26% (n = 1,000); AID 720531
# IN multimer act: activates HIV-1 integrase multimerization in LEDGF counter-screen | shares compounds with LEDGF integ inh | activation, % at 7.7 µM | actives 17% (n = 2,000) | TR-FRET HIV-1 integrase multimerization, biochemical; in the data active means activation above about 8.9%
# TR-FRET interf: counter-screen for LEDGF/p75 integration inhibitors: TR-FRET optical interference; 2,000 tested, under 10 active; shares compounds with LEDGF integ inh; inhibition, % at 7.7 µM; TR-FRET optical interference counterscreen, HIV-1 IN multimerization;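 active means inhibition above the mean over all tested compounds plus 3 SD, which no compound reached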;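 further: 0% = integrase with antibodies and DMSO and 100% = antibodies without integrase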
# LEDGF integ conf: LEDGF/p75-dependent HIV-1 integration inhibition, confirmation; inhibition, % at 3.7 µM; actives 36% (n = 2,000); TR-FRET LEDGF/p75-dependent HIV-1 integration, biochemical; shares compounds with LEDGF integ inh
# * = called active by the depositor; · = no result shown; ! = a repeat was not active. Unless noted, no stated cut-off is given here; in the data, active means inhibition above about 14%; inactive means the rest.
SMILES,rCAG binder,PRMT1 FP inh,ABHD5 PLIN5 PPI,UHRF1 binding,MBD2 inh,LEDGF integ inh,UHRF1 DNA bind,MBD2 DBD conf,IN multimer act,TR-FRET interf,LEDGF integ conf,others
C=CCn1c(O)c(C(CC)=NCC2CCCO2)c(=O)[nH]c1=O (stereo not given),1,-2,-2,-2,-3,3,·,·,·,·,·,
COc1ccc(CNC(=O)CCC(=O)N2C[C@H]3C[C@H](C2)c2cccc(=O)n2C3)cc1,-1,-5,0,-1,-5,7,·,·,·,·,·,
C=C1C(=O)O[C@@H]2C[C@@H](C)[C@@H]3C=CC(=O)[C@@]3(C)[C@@H](OC(=O)CC(=O)O[C@H]3[C@@H]4C(=C)C(=O)O[C@@H]4C[C@@H](C)[C@@H]4C=CC(=O)[C@]43C)[C@H]12,11,29*,99*,4,1,25*,·,·,4,-20,59*,PRMT1 confirm=26*
CN1C(=O)C(C2CCCCC2)C(=O)N(C)C1=O,2,1,0,0,1,55*,·,·,1,-4,-1,
C=CCOC(=O)C1C(C(=O)O)C2(Cl)C(Cl)=C(Cl)C1(Cl)C2(Cl)Cl (stereo not given),14,64*,-11,-1,2,-2,·,·,·,·,·,PRMT1 confirm=6
CCCNC1=C(C)C(=O)C2=C(C1=O)C(COC(N)=O)[C@]1(OC)C3NC3CN21 (stereo not given in full),25,6,0,60*,18*,53*,2,0,19*,-67,63*,
COc1cc(/C=C2\C(=O)NC(=O)N(c3ccccc3)C2=O)c([N+](=O)[O-])cc1OC,3,4,10,-9,1,4,·,·,·,·,·,
COC(=O)C1=C(c2ccc(C(C)=O)cc2)C[C@@H]2CC[C@H]1N2C(=O)N1CCCCC1,·,·,6,·,·,·,·,·,·,·,·,
CN(C)Cc1c[nH]c2cc([N+](=O)[O-])ccc12,0,-5,8,-3,19*,0,-1,-1,·,·,·,
CSc1ccc(CNC(C)C(O)c2ccccc2)cc1 (stereo not given),-2,-1,1,-2,2,2,·,·,·,·,·,
CN(C)c1ccc2c(c1)N=C(c1ccco1)OP2(=S)N1CCOCC1 (stereo not given),2,26*,-5,-3,-4,-1,·,·,·,·,·,PRMT1 confirm=50*
Cc1cc(/C=C2/C(=O)NC(=O)N(c3ccccc3)C2=O)c(C)n1-c1ccc(F)cc1,8,5,6,-3,0,1,·,·,·,·,·,
COC(=O)CC1(CC(=O)OC)C(=O)N(c2ccccc2)C(=O)N(c2ccccc2)C1=O,-5,3,1,0,55*,1,2,1,·,·,·,
CCC1=Nc2cc(C(=O)N3CCC4(CC3)OCCO4)ccc2Sc2ccc(C)cc21,-2,-2,0,3,21*,3,6,1,·,·,·,
Cc1cc(/C=C2\C(=O)NC(=O)N(c3cccc(F)c3)C2=O)c(C)n1-c1ccc(C(=O)O)c(Cl)c1,17,20,8,9,7,12,·,·,·,·,·,
Cc1ccc2c(C)c3ccc4ccccc4c3c[n+]2c1,10,2,17,27*,72*,1,43*,83*,·,·,·,
COc1ccc(-n2c(-c3ccccc3Br)nc3ccccc3c2=O)cc1,-3,0,-9,-2,-8,0,·,·,·,·,·,
CC/C(=N\NC(=S)Nc1ccccc1)c1c(O)[nH]c(=O)[nH]c1=O,10,45*,-11,-1,-2,3,·,·,·,·,·,PRMT1 confirm=46*
CNc1ccc2nc3ccccc3[n+](C)c2c1,-3,21*,-20,-15,15*,9,19,20*,·,·,·,
CC(C)CNC(=O)/C=C/C=C/CCCCCC/C=C/c1ccc2c(c1)OCO2,0,-8,1,2,-1,6,·,·,·,·,·,
CCC1=Nc2cc(C(=O)N3CCC4(CC3)OCCO4)ccc2Sc2ccccc21,-6,0,4,4,2,-4,·,·,·,·,·,
COc1ccc(-c2ccc3c(c2)CN(C(=O)C(C)(C)C)Cc2cnnn2-3)cc1,4,0,11,-1,1,6,·,·,·,·,·,
CCOC(=O)c1c(/N=C/c2c(O)n(-c3ccccc3F)c(=S)[nH]c2=O)sc2c1CCCC2,12,42*,-18,0,-2,1,·,·,·,·,·,PRMT1 confirm=15
O=P(OCCCl)(OCCCl)OCCCl,1,3,·,2,4,-3,·,·,·,·,·,
CC[C@@H](CO)NC(=O)[C@@H]1C=C2c3cccc4c3c(cn4C)C[C@H]2N(C)C1,3,47*!,-7,17,5,25*!,·,·,2,-7,14*,PRMT1 confirm=6
SMILES,rCAG binder,PRMT1 FP inh,ABHD5 PLIN5 PPI,UHRF1 binding,MBD2 inh,LEDGF integ inh,UHRF1 DNA bind,MBD2 DBD conf,IN multimer act,TR-FRET interf,LEDGF integ conf,others
C=CCN1C(=O)/C(=C/c2ccc3c(c2)CCCN3CCC)C(=O)NC1=S,23,26*,0,4,3,-1,·,·,·,·,·,PRMT1 confirm=8
COc1cccc(-c2ccc3c(c2)C2c4cnnn4-c4ccccc4C(=O)N2CC3)c1 (stereo not given),4,-1,·,-1,2,-3,·,·,·,·,·,
COC(C)(C)CCCC(C)C/C=C/C(C)=C/C(=O)OC(C)C (stereo not given),1,-4,-2,-2,-1,4,·,·,·,·,·,
O=c1[nH]c(=O)n(Cc2ccco2)c(O)c1/C=N/N1CCCCCC1,-1,4,2,-1,-4,1,·,·,·,·,·,
COC(=O)C1=C(c2ccc(F)cc2OCc2ccccc2)C[C@@H]2CC[C@H]1N2C(=O)N1CCOCC1,-5,-3,6,3,-3,0,·,·,·,·,·,
Cc1cc(N2CCCCC2)ccc1C=C1C(=O)N(C)C(=S)N(C)C1=O,11,29*,-12,2,-4,-1,·,·,·,·,·,PRMT1 confirm=22*
CNC(=S)N(C)CCc1cc2c(c(OC)c1C=C1C(=O)NC(=O)NC1=O)OCO2,-2,15,22,0,-4,-2,·,·,·,·,·,
